Consider eight compounds from PubChem BioAssay (Tox21).

Each structure is given as a SMILES string. Where “and” joins values, the source holds several entries; their conditions need not be identical. Identical values can stand only once. Results filed as inconclusive are left out. Some compounds were tested as several samples or in several runs, with calls that do not always agree. Calls of active or inactive are those of the source. Unless noted, the call rests on the fitted dose curve; in most records, active means well fitted curve in the direction sought with a large enough effect in the repeat runs; inconclusive means weak or mixed curves; inactive means no such curve, though single readings can be large; an effect the other way counts as inactive or inconclusive.

The nature of experiment [1]: A CellTox Green Cytotoxicity Assay to monitor cytotoxicity in HepG2 cells - 32 hour (AID 1224883). Further: nearly all actives have a fitted effect of over 50% in size. Further: potency means the concentration at half of the fitted maximal effect. Summed up:
(§1)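 HepG2 cells were seeded together with the CellTox Green dye at 600 cells/well, left 5 h at 37 C/5% CO2, then given compounds in DMSO. Fluorescence from dye bound to dead-cell DNA was read repeatedly over 40 h of treatment at 37 C.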

A short description of experiment [2]: A CellTox Green Cytotoxicity Assay to monitor cytotoxicity in HEK293 cells - 8 hour (AID 1224884). Further: nearly all actives have a fitted effect of over 35% in size. Further: potency means the concentration at half of the fitted maximal effect. Summed up:
(§2)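 HEK293 cells premixed with CellTox Green dye were seeded at 600 cells/well and left 5 h at 37 C/5% CO2 before pin transfer of 23 nL compound in DMSO. Fluorescence from dye bound to dead-cell DNA was read during 40 h treatment.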

The nature of experiment [3]: qHTS RealTime-Glo MT Cell Viability Assay in HepG2 cells - 16 hour (AID 1224885). Further: nearly all actives have a fitted effect of over 50% in size. Further: potency means the concentration at half of the fitted maximal effect. Summed up: (§3)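 HepG2 cells (600/well) were dispensed with RealTime-Glo reagents, incubated 5 h at 37 °C, then treated with compounds in DMSO for up to 40 h. Nonlytic NanoLuc luminescence reflecting viable cells was read at each stated time point.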
On the technique in general: In qHTS, concentration-response curves come from the screen itself.

The nature of experiment [4]: qHTS RealTime-Glo MT Cell Viability Assay in HEK293 cells - 24 hour (AID 1224886). Further: nearly all actives have a fitted effect of over 50% in size. Further: potency means the concentration at half of the fitted maximal effect. Summed up:
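HEK293 cells seeded with NanoLuc/prosubstrate reagent, rested 5 h at 37 C, then dosed and kept at 37 C up to 40 h. Nonlytic real-time luminescence from viable cells read at 0, 8, 16, 24, 32 and 40 h.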

A short description of experiment [5]: qHTS RealTime-Glo MT Cell Viability Assay in HEK293 cells - 8 hour (AID 1224887). Further: nearly all actives have a fitted effect of over 50% in size. Further: potency means the concentration at half of the fitted maximal effect. Summed up: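 HEK293 cells mixed with RealTime-Glo reagents (NanoLuc plus cell-permeant prosubstrate) at 600 cells/well, preincubated 5 h at 37 C/5% CO2, then given 23 nL compound in DMSO. Nonlytic luminescence from viable cells was read at 0, 8, 16, 24, 32 and 40 h.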
Experiment [6] in a line: A CellTox Green Cytotoxicity Assay to monitor cytotoxicity in HEK293 cells - 16 hour (AID 1224888). Further: nearly all actives have a fitted effect of over 35% in size. Further: potency means the concentration at half of the fitted maximal effect. Summed up:
as §2

Experiment [7] in a line: qHTS RealTime-Glo MT Cell Viability Assay in HepG2 cells - 0 hour (AID 1224889). Further: nearly all actives have a fitted effect of over 50% in size. Summed up: as §3
Experiment [8] is described as follows: A CellTox Green Cytotoxicity Assay to monitor cytotoxicity in HepG2 cells - 8 hour (AID 1224890). Further: nearly all actives have a fitted effect of over 45% in size. Further: potency means the concentration at half of the fitted maximal effect. Summed up:
as §1

Experiment [9] is described as follows: qHTS assay to identify small molecule antagonists of the estrogen receptor alpha (ER-alpha) signaling pathway using the BG1 cell line in the presence of 0.1 nM 17-beta-estradiol - cell viability counter screen (AID 1259241). Further: nearly all actives have a fitted effect of over 40% in size. Summed up: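 Viability in VM7Luc4E2 cells after 22 hr compound exposure under 0.1 nM 17beta-estradiol stimulation, by CellTiter-Fluor.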

A short description of experiment [10]: qHTS assay to identify small molecule antagonists of the androgen receptor (AR) signaling pathway using the MDA cell line in the presence of 0.5 nM R1881 - cell viability counter screen (AID 1259242). Further: nearly all actives have a fitted effect of over 45% in size. Further: potency means the concentration at half of the fitted maximal effect. Summed up: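 MDA-kb2 cells (human breast carcinoma, stably carrying MMTV-luciferase reporter) were exposed to compounds with 0.5 nM R1881 (final) for 16 hr at 37C, 0% CO2; viability then read as live-cell protease fluorescence (CellTiter-Fluor, 30 min) in the same wells.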

Experiment [11] deals with Estrogen receptor (Homo sapiens) (UniProt P03372). The experiment is described as follows: qHTS assay to identify small molecule antagonists of the estrogen receptor alpha (ER-alpha) signaling pathway using the BG1 cell line in the presence of 0.1 nM 17-beta-estradiol (AID 1259244). Further: nearly all actives have a fitted effect of over 50% in size. Summed up:
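VM7Luc4E2 cells (endogenous full-length ER-alpha, stable 4xERE-luciferase) were grown 5 days in phenol red-free medium with charcoal-stripped FBS, then exposed 22 h at 37C to compounds plus 0.1 nM (final) 17beta-estradiol; ONE-Glo luminescence read-out.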

Experiment [12] in a line: qHTS assay to identify small molecule HDAC inhibitors (AID 1259364). Further: top concentration of the series differs between compounds; nearly all actives have a fitted effect of over 45% in size. Summed up:
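Wild-type HCT-116 cells were plated overnight, exposed to compounds for 2 h at 37 °C, then given HDAC-Glo class I/II luminogenic reagent for 30 min at room temperature before luminescence was read.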

Experiment [13] is described as follows: qHTS assay to identify small molecule HDAC inhibitors - cell viability counter screen (AID 1259365). Summed up: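 Cytotoxicity was gauged in wild-type HCT-116 cells after a brief 2hr treatment with DMSO-dissolved compounds at 37C and 5% CO2, using CellTiter-Glo luminescence developed for 30min at room temperature.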
The nature of experiment [14]: qHTS assay to identify small molecule agonists of the sonic hedgehog signaling (Shh) pathway - cell viability counter screen (AID 1259366). Further: nearly all actives have a fitted effect of over 50% in size. Summed up:
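Stable Gli1-Luc NIH/3T3 clone, 2,000 cells/well. Compound exposure 24hr at 37C. Read-out: CellTiter-Fluor fluorescence.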

The nature of experiment [15]: qHTS assay to identify small molecule antagonists of the sonic hedgehog signaling (Shh) pathway - cell viability counter screen (AID 1259367). Further: nearly all actives have a fitted effect of over 55% in size. Summed up:
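After a 4 hr settling period, 3T3 Gli1-Luc cells were treated with DMSO-dissolved chemicals and conditioned medium, kept 24 hr at 37C in 5% CO2, and assayed for viability by CellTiter-Fluor fluorescence following 1 hr reagent incubation.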

Experiment [16] is described as follows: qHTS assay to identify small molecule agonists of the sonic hedgehog signaling (Shh) pathway (AID 1259368; calls by dose curve; further: series mostly up to about 92 µM; nearly all actives have a fitted effect of over 15% in size). Summed up: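 NIH/3T3-derived 3T3Gli1-Luc cells carrying a stably integrated Gli1 response element–firefly luciferase reporter were plated, left 4 hr at 37 C, then given compounds in DMSO for 24 hr. Luminescence was read 30 min after adding luciferase reagent.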

Experiment [17] in a line: qHTS assay to identify small molecule antagonists of the sonic hedgehog signaling (Shh) pathway (AID 1259369; calls by dose curve; further: nearly all actives have a fitted effect of over 45% in size; further: potency means the concentration at half of the fitted maximal effect). Summed up:
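NIH/3T3-derived 3T3Gli1-Luc cells with stably integrated Gli1-Luc reporter were preincubated 4hr at 37 C, then given compounds in DMSO plus Shh conditioned medium and incubated 24hr. Firefly luciferase luminescence read after 30min reagent at room temperature.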

The nature of experiment [18]: qHTS assay to identify small molecule phospholipidosis (PLD) inducers (AID 1259344; active means well fitted curve in the direction sought with a large enough effect; an effect the other way counts as inactive or inconclusive; further: potency means the concentration at half of the fitted maximal effect). Summed up:
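HepG2 cells grown on collagen I take up LipidTOX Red while exposed to compound for 24 h; after fixation they are imaged at 20x and pit metrics are extracted.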
On the % scale 0 is the no-effect control and ±100 the full control effect.

Estrogen receptor (Homo sapiens), sequence (P03372 whole entry, looked up): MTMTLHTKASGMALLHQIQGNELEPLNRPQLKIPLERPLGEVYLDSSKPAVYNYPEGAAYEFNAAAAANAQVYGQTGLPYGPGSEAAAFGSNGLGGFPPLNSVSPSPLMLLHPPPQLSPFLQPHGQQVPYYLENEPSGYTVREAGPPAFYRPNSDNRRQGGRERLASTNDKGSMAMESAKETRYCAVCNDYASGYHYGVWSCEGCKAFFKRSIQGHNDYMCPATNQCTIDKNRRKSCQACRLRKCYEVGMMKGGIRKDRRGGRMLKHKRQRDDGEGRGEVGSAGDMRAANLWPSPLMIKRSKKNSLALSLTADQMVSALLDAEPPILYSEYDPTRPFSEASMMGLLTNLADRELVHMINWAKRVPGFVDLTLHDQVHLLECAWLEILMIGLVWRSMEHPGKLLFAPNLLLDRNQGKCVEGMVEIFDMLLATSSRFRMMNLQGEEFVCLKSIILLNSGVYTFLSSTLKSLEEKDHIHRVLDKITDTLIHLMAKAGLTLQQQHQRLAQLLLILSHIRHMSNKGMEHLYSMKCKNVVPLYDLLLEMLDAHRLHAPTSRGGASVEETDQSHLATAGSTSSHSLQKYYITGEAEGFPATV

As for `Cc1cccc(C)c1`, the Potency result in experiment [1], in experiment [2], in experiment [3], in experiment [4], in experiment [5] and in experiment [6] was “inactive” throughout. Further, the Potency result in [7], in experiment [8], in experiment [9], in experiment [10], in [11] and in experiment [12] was “inactive” in each case. Further, the Potency result in [13], in experiment [14], in [15] and in [17] was “inactive” each time. The outcome in experiment [16] was inactive.

For the compound `CC/C(=C(\c1ccccc1)c1ccc(OCCN(C)C)cc1)c1ccccc1`, the Potency in experiment [1] was 43.6 µM (active) [middle of 5 runs]; in experiment [2], 44 µM (active) [middle of 5 runs]; in experiment [3] it was 43.6 µM (active) [middle of 5 runs]; in [4] it was 24.5 µM (active) [middle of 5 runs]; in experiment [5], 39.2 µM (active) [middle of 4 runs]; in [6], 39.2 µM (active) [middle of 5 runs]. The Potency is 55.3 µM (active) and 54.9 µM (active) and 49 µM (active) in [8]; 61.1 µM (active) [middle of 4 runs] in experiment [10]; 11.2 µM (active) in [18]; 23.7 µM (active) [middle of 4 runs] in experiment [17]. Further, the Potency result in [7], in [12] and in [13] was “inactive” each time. Moreover, the outcome in experiment [16] was inactive.

As for `O=C1NS(=O)(=O)c2ccccc21`, the Potency entry in experiment [1], in experiment [2], in [3], in experiment [4], in experiment [5] and in experiment [6] was “inactive” throughout. The Potency result in [7], in experiment [8], in experiment [9], in experiment [10], in [18] and in experiment [12] was “inactive” each time. Moreover, the Potency result in experiment [13], in experiment [14], in experiment [15] and in experiment [17] was “inactive” throughout. The result in [16] was inactive.

As for `C[C@](N)(Cc1ccc(O)c(O)c1)C(=O)O`, the Potency entry in [1], in experiment [2], in experiment [3], in [4], in [5] and in experiment [6] was “inactive” throughout. The Potency result in experiment [7], in experiment [8], in experiment [9], in [10], in experiment [18] and in experiment [12] was “inactive” in each case. Besides, the Potency entry in experiment [13], in [14], in experiment [15] and in experiment [17] was “inactive” each time. Also, in experiment [16], the outcome was inactive.

On to `CC(C)NCC(O)c1ccc(O)c(O)c1` (stereo unspecified), for which the Potency entry in experiment [1], in [2], in experiment [3], in [5], in [6] and in experiment [7] was “inactive” each time. Besides, the Potency result in experiment [8], in experiment [9], in [10], in experiment [18], in experiment [12] and in experiment [13] was “inactive” in each case. The Potency entry in experiment [14], in experiment [15] and in experiment [17] was “inactive” throughout. The Potency in experiment [4] was 48.4 µM (active) and inactive. Moreover, in experiment [16], the compound was called inactive.

On to `CC(=O)Nc1c(I)c(NC(C)=O)c(I)c(C(=O)O)c1I`, for which the Potency entry in experiment [1], in experiment [2], in experiment [3], in [4], in [5] and in experiment [6] was “inactive” in each case. The Potency result in experiment [7], in [8], in experiment [9], in [10], in experiment [18] and in experiment [12] was “inactive” in each case. In addition, the Potency result in [13], in experiment [14], in [15] and in experiment [17] was “inactive” in each case. Further, the call in experiment [16] was inactive.

In the case of `C1=CC2C3C=CC(C3)C2C1` (stereo unspecified), the Potency result in [1], in [3], in experiment [4], in experiment [5], in experiment [7] and in [8] was “inactive” each time. Further, the Potency result in experiment [9], in [10], in experiment [12], in [13], in experiment [14] and in experiment [15] was “inactive” throughout. In addition, the Potency in experiment [2] is 54 µM (active). Also, in experiment [18], the PLD induction is -3.38% [at 3.15 µM] (inactive). Besides, the compound was called inactive in [16].

Consider `Nc1ccc(S(N)(=O)=O)cc1`, for which the Potency entry in experiment [1], in experiment [2], in experiment [3], in [4], in experiment [5] and in experiment [6] was “inactive” in each case. Further, the Potency entry in experiment [7], in [8], in [9], in experiment [10], in experiment [18] and in experiment [12] was “inactive” in each case. Moreover, the Potency entry in experiment [13], in experiment [14], in experiment [15] and in [17] was “inactive” each time. The compound was called inactive in experiment [16].
